Laboratory results from PubChem BioAssay AID588676 (Johns Hopkins Ion Channel Center, 2011).
The campaign covered roughly 310,000 compounds. About 3,900 (1.3%) were called active.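 The calls were made as follows: active = calcium-response B-score plate-corrected more than 3 library SD below zero, starting fluorescence within 5 deviations, no agonist response on first addition; inactive = the rest.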 The entries come from a sample that favours actives as a whole.

Target: Mas-related G-protein coupled receptor member X1 (Homo sapiens) (UniProt Q96LB2)
Sequence (Q96LB2 whole entry, looked up): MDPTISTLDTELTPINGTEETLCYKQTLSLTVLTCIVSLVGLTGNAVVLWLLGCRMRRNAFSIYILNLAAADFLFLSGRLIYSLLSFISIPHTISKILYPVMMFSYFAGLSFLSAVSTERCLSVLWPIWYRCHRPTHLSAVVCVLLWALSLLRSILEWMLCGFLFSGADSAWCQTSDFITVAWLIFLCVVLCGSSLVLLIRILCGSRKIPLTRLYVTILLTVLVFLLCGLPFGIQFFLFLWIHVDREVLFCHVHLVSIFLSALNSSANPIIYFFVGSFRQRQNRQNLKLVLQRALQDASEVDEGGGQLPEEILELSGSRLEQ
Assay: antagonists of human MrgX1 receptor, primary screen, HEK293 cells, Fluo-4 calcium flux (AID 588676);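 as to B-score: peak minus trough fluorescence over baseline after final BAM8-22 challenge near maximal dose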
Conditions: Fluo-4, BAM8-22 antagonism, at 10 µM; active compounds read low

B-score, active:
Cc1ccc(CS(=O)(=O)c2ncc(Cl)c(C(=O)Nc3nnc(C)s3)n2)cc1 -6.02, COc1ccc(-c2nn(C)c(=O)c3ccccc23)cc1NC(=O)COc1ccccc1 -8.18, CCSc1nsc(NC(=O)Nc2cccc(C(C)=O)c2)n1 -6.91, COCCNC(=O)Nc1ccc2nc(-c3ccco3)c(-c3ccco3)nc2c1 -6.82, Cc1ccc(S(=O)(=O)N2[C@@H](c3cccc(Cl)c3)C(C(=O)O)=CC[C@H]2c2ccc(Cl)c(Cl)c2)cc1 -6.18, CCCCCC(=O)N1CCN(S(=O)(=O)c2ccc3c(c2)OCCCO3)CC1 -12, Clc1ccc(C=NC23CN4CN(CN(C4)C2)C3)cc1 -6.85, FC(F)Oc1ccc(NC(=S)NCc2ccco2)cc1Cl -4.6, CCC1CCCCN1CCNC(=O)c1[nH]c(C)c(C(C)=O)c1C (centres undefined) -5.1, O=C1CCCN1CCCNC(=S)Nc1ccc(F)c(Cl)c1 -4.94, Cc1cccn2c(=O)c(/C=C3\SC(=S)N(CC(C)C)C3=O)c(NCCCOC(C)C)nc12 -11.6, C=C(C)C1CC=C(C)/C(=N\NC(=O)CNc2ccccc2OC)C1 (centres undefined) -6.1, O=S(=O)(c1ccc2ccccc2c1)N1CCN(S(=O)(=O)N2CCOCC2)CC1 -11.5, Cc1nn(-c2ccccc2)c(C)c1NC(=O)COc1ccc(Cl)cc1Cl -5.44, CN(C)S(=O)(=O)c1cccc(NC(=S)N/N=C/C(=O)c2ccccc2)c1 -6.77, CC1=C/C(=N\OS(=O)(=O)c2ccccc2)C=CC1=O -5.63

B-score, inactive:
COc1cc(CN2CCNC(=O)C2CC(=O)NCCc2ncccc2C)cc(OC)c1 (centres undefined), COc1ccc(C(=O)N2CCC(C(=O)Nc3cccc(C)c3)CC2)cc1OC, COCCn1c(C)cc(C(=O)COC(=O)/C=C/c2cccc(OC)c2)c1C, CSc1nnc(NC(=O)c2nc(S(=O)(=O)Cc3ccc(C)cc3)ncc2Cl)s1, COC(=O)c1cccnc1NC(=S)NC(C)C, CCOC(=O)C1CN(S(=O)(=O)c2ccc(OC)cc2)c2cc(Cl)ccc2O1 (centres undefined), COc1ccc2c(c1)[C@H]1[C@H](CO2)[C@H](c2ccccc2)[C@]2(C)C(=O)Nc3cc(F)c(F)cc3C(=O)N12, O=C1CCC(C(=O)N2CCCCO2)CN1Cc1cccc(C(F)(F)F)c1 (centres undefined), CCOc1ccc(NC(=O)COc2ccc(C(=O)NC3CCCc4ccccc43)cc2OC)cc1 (centres undefined), CCOC(=O)c1ccc(COC(=O)CCc2nc(-c3ccccc3)c(-c3ccccc3)o2)cc1, O=C(NCCCN1CCCC1=O)c1ccc(S(=O)(=O)Nc2ccccc2)cc1, CN(CCc1ccccn1)C(=O)CCC1CCCN(Cc2ccccc2OC(F)F)C1 (centres undefined), CCC(=O)NCc1cc(-c2nn(C)c(=O)c3ccccc23)ccc1OC, CSc1nc2c(c(=O)[nH]1)C(c1cccc(Cl)c1Cl)CC(=O)N2 (centres undefined), CCCn1nc2cc(C(=O)NCc3ccccc3)ccc2c1OCC, CC1(C)Cc2c(C#N)c(SCc3nc4ccccc4[nH]3)nc(N3CCOCC3)c2CO1, COc1ccc(C(=O)Cc2cnn(-c3ccccc3)c2)c(O)c1, CC(=O)N1CCC(C(=O)OCc2ccc(Cl)cc2)(c2ccccc2)CC1, CCN(C(=O)CSc1nc2ccccc2n1CC)C1CCS(=O)(=O)C1 (centres undefined), O=[N+]([O-])c1ccc(F)cc1Oc1nc(-c2cccnc2)nc2ccccc12, COc1ccc(/C(O)=C2/C(=O)C(=O)N(CC3CCCO3)C2c2ccc(OC)c(OC)c2)cc1 (centres undefined), CCCC(=O)N1CCC(CCC(=O)NC2CC2)CC1, O=Cc1ccc(OCc2cn3ccccc3n2)cc1, Cc1cccc(-n2c(Cc3cc(=O)[nH]c(=O)[nH]3)nnc2SCC(=O)Nc2cccc(C(F)(F)F)c2)c1, CCCN(CC(=O)Nc1ccc(C(N)=O)cc1)CC(=O)Nc1ccccc1C, S=C(NCc1ccc(Cl)cc1)NC1CCCCC1, C=CCN1CC(C)/C(=N\O)CC1C (centres undefined), COCC1CCN(C(=O)CCc2nnc(C3(c4ccc(Cl)cc4)CCC3)o2)C1 (centres undefined), Cc1ccc(S(=O)(=O)NC(=O)Nc2nc(-c3ccc(F)c(F)c3)cs2)cc1, O=S(=O)(NC1CCCCC1N1CCCCC1)c1ccc(Cl)cc1 (centres undefined), O=C(C1=C[C@H](C2CC2)C[C@H](OCc2ccc(CO)cc2)O1)N1CCN(Cc2ccccc2)CC1, COc1ccc(S(=O)(=O)N2CCCC2)c(C)c1C, O=C(CN1CCCC1)N1CCN(c2ccccc2)CC1, CCOc1ccc(C(=O)Nc2ccc(S(=O)(=O)Nc3cc(C)on3)cc2)cc1, O=C(COC(=O)/C=C/c1ccc(OC(F)F)cc1)NC1CCCCC1, O=C(Cc1ccccc1)Nc1c(C(=O)N2CCCCCC2)cnn1-c1ccccc1, Cc1ccc(C(=O)OC2=CC(=O)CC(C)(C)C2)cc1, Cc1c(C=O)c2ccccn2c1C(=O)c1ccncc1, CC(C)N(Cc1ccccc1)C(=O)COC(=O)c1ccccc1SCC(=O)N1CCCC1, CCOC(=O)c1cn(CC(=O)Nc2ccc(C(C)C)cc2)nn1, O=C(O)CCCN1C(=O)c2ccccc2Sc2ncccc21, Cc1ccc(C(=O)COC(=O)CCN2C(=O)C3C4CCC(C4)C3C2=O)cc1C (centres undefined), CN(C)N1C(N)=C(C#N)C(c2ccc(Br)cc2)C2=C1CCCC2=O (centres undefined), COc1ccc(/C=N/NC(=O)C2CC2)c(OC)c1OC, CCOC(=O)c1sc(NC(=O)CSc2nnc(-c3ccco3)o2)c(C(=O)OCC)c1C, Cc1cc2oc(=O)cc(CN3CCN(S(=O)(=O)c4cccs4)CC3)c2cc1C(C)C, COc1ccc(/C=C2\SC(=S)N(CCC(=O)Nc3ccccn3)C2=O)cc1OC, COc1ccc([N+](=O)[O-])cc1N(CC(=O)Nc1ccccc1C(=O)N1CCOCC1)S(C)(=O)=O, N=c1n(CCc2ccccc2)c2ccccc2n1Cc1ccccc1F, CCCN1C2CCCC1CC(NC(=O)NC13CC4CC(CC(C4)C1)C3)C2 (centres undefined), Fc1cccc(Cc2noc(CN3CCN(c4cnccn4)CC3)n2)c1, CCOc1ccc(C(=O)NCCCN2CCCC2=O)cc1, COC(=O)c1cccc(C(=O)N2CCCC(Nc3ccc4c(c3)OCCO4)C2)c1 (centres undefined), COc1ccc(NS(=O)(=O)c2cc(NC(=O)CC(=O)c3ccc([N+](=O)[O-])cc3)ccc2C)cc1, CN(Cc1ccccc1)C(=O)C(=O)c1cn(CC(=O)N2CCCC2)c2ccccc12, Cc1ccc(OC(=O)CCC(=O)Nc2ccc(Br)cc2)cc1, CC1(C)Cc2cccc(OCC(=O)NCc3ccccc3)c2O1, CCOC(=O)c1ccc(NC(=O)c2nc[nH]c2C(=O)N[C@@H](CCCCNC(=O)OC(C)(C)C)C(=O)OC(C)(C)C)cc1, CC(=O)N(C)c1ccc(NC(=O)Nc2cccc3ccccc23)cc1, CC(=O)c1c(C)[nH]c(C(=O)CN2C(=O)NC(C)(C)C2=O)c1C, COc1ccccc1C(=O)Nc1nc2nc(-c3ccccc3)cc(=O)n2[nH]1, Cc1nnc(CN(C)Cc2cn[nH]c2-c2ccc(-c3ccccc3)cc2)o1, CCOc1ccc(NC(=O)[C@H](C)NC(=O)C2CC(=O)N(c3ccc(OC)cc3)C2)cc1 (some centres undefined)
